# The whole screen tested about 63,000 compounds, of which about 1,100 (1.7%) were called active. Shown is part of a subset that was picked to be rich in actives. Potency and affinity values are given separately. A number with no mark means an inactive call. Cut-off read from the data, not from the text of the source: active = cytotoxicity above about 50%; inactive = the rest.
# Assay: cytotoxicity in HPDE-C7 cells, cell-based, fluorescence, HTS (AID 430);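 note: cells exposed to compound for 48 hours before viability readout; 0% = vehicle and 100% = reference cytotoxic drug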
# Conditions: HPDE-C7 pancreatic duct cells viability, at 10 µM, active compounds read high
row,Compound,cytotoxicity
1,O=C1CC(c2ccc3c(c2)OCO3)c2cc3c(cc2N1)OCO3 (configuration not stated),-5.6%
2,O=C(Cc1ccc(Cl)cc1)Nc1ccccc1CO,-8.9%
3,CCN(C(=O)CSc1nc2nc(C)cc(C)n2n1)c1cccc(C)c1,-9%
4,Cc1ccc(OCCn2c(C)c(/C=N/n3cnnc3)c3ccccc32)cc1,41%
5,Cc1ccc(-n2c(SCC(=O)Nc3ccc4c(c3)OCO4)nnc2-c2ccoc2C)cc1,36.3%
6,CN1CCN(c2nc(N3CCN(CCO)CC3)nc3ccccc23)CC1,-2.1%
7,Cc1cc(O)c(-c2n[nH]c3c2C(c2cccc(O)c2)N(Cc2cccnc2)C3=O)cc1Cl (configuration not stated),8%
8,CC(C)Sc1nc2c(cnn2-c2ccccc2)c(=O)[nH]1,-15.9%
9,COCc1nnc(NC(=O)c2ccc(S(=O)(=O)N3CCCCCC3)cc2)o1,3.2%
10,COC(=O)c1ccccc1NC(=O)c1ccc(-c2ccccc2F)o1,88.4% (active)
11,Cc1nnc(Sc2nc(Sc3nnc(C)s3)nc(N3CCN(C)CC3)n2)s1,81.3% (active)
12,O=C1CC(c2cccs2)c2cc3c(cc2N1)OCCO3 (configuration not stated),5.6%
13,O=C(c1ccco1)N1CCN(C(=O)c2cnn3c2NC(c2cccs2)CC3C(F)(F)F)CC1 (configuration not stated),-5%
14,CNS(=O)(=O)c1ccc(NC(=O)C(CCSC)NC(N)=O)cc1 (configuration not stated),0.9%
15,Cn1c(OCc2cccnc2)nc2c1c(=O)n(Cc1ccc(Br)cc1)c(=O)n2C,50.4% (active)
16,C1CCC(c2nn3c(-c4n[nH]c5c4CCC5)nnc3s2)CC1,2.9%
17,O=C(Nc1ccc(-c2noc(-c3cccs3)n2)cc1)c1cccnc1,53.2% (active)
18,CCc1nnc(NC(=O)CSc2nnc(-c3ccccc3O)n2-c2ccc(C)cc2C)s1,73.5% (active)
19,COC(=O)c1ccc2c(c1)N(Cc1nc(-c3ccc(Cl)cc3)oc1C)C(=O)C1CCCN21 (configuration not stated),-1.4%
20,CCOc1ccccc1-c1nn2c(Cc3ccccc3)nnc2s1,-4.2%
21,COc1cc(-c2ccccc2)nc(N)n1,-3.4%

row,Compound,cytotoxicity
1,Cc1ccc2cc(CN(Cc3ccccc3)Cc3nnnn3C3CCCC3)c(=O)[nH]c2c1,53.3% (active)
2,CCn1ncc(C2=NOC(C(=O)NCc3ccc(Cl)cc3)C2)c1C (configuration not stated),65.1% (active)
3,O=C(OCc1nnc(-c2ccccc2)o1)c1cc(=O)c2ccccc2o1,1.2%
4,O/N=C(\Cc1cscn1)c1ccc(O)cc1O,-6.8%
5,Cc1ccccc1-c1nc(CS(=O)CC(=O)NCCCN(C)c2ccccc2)c(C)o1 (configuration not stated),10.9%
6,Cc1c(C#N)c(SCC(N)=O)nc2c1CCCC2,-21%
7,CC1(C)c2ssc(=S)c2-c2ccccc2N1C(=O)c1ccco1,-13.6%
8,c1coc(-c2nc3ccccc3nc2-c2ccco2)c1,-5.7%
9,CN(C)CCCN1c2ccccc2Sc2ccccc21,13.7%
10,CCN(CC(=O)Nc1ccccc1C(=O)OC)S(=O)(=O)c1ccc(OC)cc1,1.1%
11,Cc1ccc2c(c1)nnn2C1CCN(C(=O)C2CCCCC2)CC1,-12.5%
12,Cc1cc(NC(=O)c2cc3n(n2)C(C(F)(F)F)CC(c2ccc(Cl)c(Cl)c2)N3)no1 (configuration not stated),2.8%
13,CC(=O)Nc1ccc(C)cc1NC(C)=O,-3.9%
14,O=C(CCN1CCc2ccccc2C1)Nc1ccc2c(c1)OCO2,2.3%
15,O=C(O)C1C2C=CC3(CN(Cc4ccncc4)C(=O)C13)O2 (configuration not stated),-13.4%
16,Cc1onc(-c2ccccc2)c1C(=O)Nc1cccc2nsnc12,-11.7%
17,CC1(C)CC(=O)C=C(Nc2cccc(O)c2)C1,1.7%
18,CCc1nc(NCC2CCCO2)c(C#N)c2c1COC(C)(C)C2 (configuration not stated),-11.3%
19,O=C(Oc1cccc2cccnc12)c1cccc(-n2cnnn2)c1,20.3%
20,CCCn1cnc2cc(NCc3cccc(OC)c3O)ccc21,5.7%
21,O=S(=O)(c1ccc2ccccc2c1)N(CC(O)CN1CCOCC1)c1ccccc1 (configuration not stated),-8%

row,Compound,cytotoxicity
1,CC1CCN(S(=O)(=O)c2ccc3[nH]c(=O)c(=O)[nH]c3c2)CC1,-9%
2,CCn1c(=O)cc(SCC(=O)NCc2ccco2)c2ccccc21,62.1% (active)
3,O=C(Nc1ccccc1C(F)(F)F)N1CCN(c2ccc3nnc(-c4ccc(F)cc4)n3n2)CC1,13.1%
4,Nc1ccc(-n2c(N)c(C(=O)NCc3ccc4c(c3)OCO4)c3nc4ccccc4nc32)cc1,26.7%
5,Cc1ccc(S(=O)(=O)N2CCOCC2)cc1C(=O)O,-13.5%
6,COc1ccc(S(=O)(=O)N(CC(=O)NCCCN(C)C)c2ccc(C)cc2)cc1OC,1%
7,COc1ccc(C(=O)N2CCN(c3ccc(C)cc3C)CC2)cc1OC,-9.6%
8,CCOc1ccc(N(CC(=O)Nc2ccc(C)cc2)S(=O)(=O)c2c(C)noc2C)cc1,1.8%
9,COc1cc(C2=NOC(C(=O)NCc3ccc(F)cc3)C2)cc(OC)c1OC (configuration not stated),63.4% (active)
10,O=C(O)CCc1ccc(-c2cccs2)n1NC(=O)c1ccc(Cl)cc1,0.6%
11,CCOC(=O)Nc1ccc(S(=O)(=O)Nn2cnnc2)cc1,-3.3%
12,CCCCn1c(=O)[nH]c2ccccc21,9.9%
13,Cc1cc(C(=O)CSc2nnc(Nc3ccccc3)s2)c(C)n1CC1CCCO1 (configuration not stated),2.6%
14,Cc1ccc(C2(C(F)(F)F)NC(=O)N3CCCN=C3S2)cc1 (configuration not stated),-18.8%
15,COc1ccc(OC)c(NC(=O)c2cc3n(n2)C(C(F)(F)F)CC(c2ccc4c(c2)OCO4)N3)c1 (configuration not stated),44.5%
16,Cc1ccc(Cn2c(=N)c(C(=O)NCc3ccco3)cc3c(=O)n4ccccc4nc32)cc1,-10.8%
17,O=C(c1ccc2c(=O)n(-c3ccccc3)c(=O)[nH]c2c1)N1CCCCC1,-2.4%
18,Cn1c(SC2=CS(=O)(=O)c3ccccc32)nc2ccccc21,49.6%
19,COc1ccc(NC(=O)C2CCN(S(=O)(=O)c3cccc4cccnc34)CC2)cc1,-6.3%
20,CC1=CC(C)(C)Nc2ccc(C)cc21,-10.9%

# — PubChem BioAssay AID430 (Sanford-Burnham Center for Chemical Genomics, 2006)
